Molecules are shown by their SMILES. Among all 2,500 compounds or so, about 1,100 (44%) were called active.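 How the source made its calls: active means inhibition above 50% at 4 µM in the single-point screen; inactive means inhibition of 50% or less.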 So high a share suggests a set chosen from earlier hits. Some of the results follow.

Consider 87 compounds from PubChem BioAssay AID1852 (Sanford-Burnham Center for Chemical Genomics, 2009).

A short description of this experiment: TNF-a-driven NF-kB reporter inhibitors, primary screen, selectivity assay for NOD1/NOD2 signaling inhibitor project, cell-based, HEK293T NF-kB-Luc, luminescence (AID 1852). Particulars: TNF-a induced, 14 h, at 4 µM, hits give high values.
In the case of `CN(C)c1ccnc2sc3c(=O)n(Cc4ccccc4)cnc3c12`, the inhibition is 69.1% (active).

For `Cc1cc(C(=O)Nc2ccc(Cl)cc2)c(C)n1-c1ccccc1`, the inhibition was 56.3% (active).

In the case of `O=C(Nc1nnc(-c2ccc(Cl)s2)o1)C1CC1`, the inhibition is -5.5% (inactive).

With `O=C(N/N=C\c1c(O)ccc2ccccc12)c1cncc(Br)c1`, the inhibition was 54.9% (active).

For the compound `Cc1ccc(Nc2nc(N)nc(CCl)n2)c(C)c1`, the inhibition is 25.1% (inactive).

Turning to `N#Cc1cccc(NC(=O)COC(=O)c2ccccc2C(=O)c2ccc(Cl)c([N+](=O)[O-])c2)c1`, the inhibition is 83.2% (active).

`O=C(CCCc1nc(-c2ccc(Cl)cc2)no1)NC1CCCC1`: the inhibition is 55.5% (active).

As for `CCC(C)c1ccc(C(C)NC(=S)NC2CCCCC2)cc1` (configuration not stated), the inhibition is 21.1% (inactive).

As for `COc1cc(/C=C2\CC(C(C)(C)C)C/C(=C\c3cc(OC)c(OC)c(OC)c3)C2=O)cc(OC)c1OC` (configuration not stated), the inhibition was 87.2% (active).

With `CCOC(=O)c1cc(-c2ccccc2)sc1NC(=O)c1cc(OC)c(OC)c(OC)c1`, the inhibition is -26.7% (inactive).

As to `Cc1c(Cl)cccc1NC(=S)NNc1ncc(C(F)(F)F)cc1Cl`, the inhibition is 28.7% (inactive).

In the case of `COc1ccc(NS(=O)(=O)c2ccc(N/N=C(\C)c3ccncc3)c([N+](=O)[O-])c2)cc1`, the inhibition is 51.9% (active).

As for `COc1ccc(-c2cn[nH]c2-c2ccc(OC)cc2O)cc1`, the inhibition was 69.2% (active).

On to `CCOc1ccc(S(=O)(=O)Nc2cc(SCC(=O)O)c(O)c3ccccc23)cc1`, for which the inhibition is 92.5% (active).

Take `Cn1c(Sc2ccc(Cl)cc2)c(C=O)c2ccccc21`: the inhibition is 34.4% (inactive).

`CC1=C(C(=O)OCc2ccc3c(c2)OCO3)C(c2ccc(F)cc2)NC(=O)N1` (configuration not stated): the inhibition is 104% (active).

As to `Cc1nc2ccc(NC(=O)CCS(=O)(=O)c3ccccc3)cc2s1`, the inhibition was -1.1% (inactive).

For the compound `CCN1CCN(Cc2ccc(NC(=O)c3ccc(C)c(NC(=O)c4ccno4)c3)cc2C(F)(F)F)CC1`, the inhibition is -16.6% (inactive).

`Cc1ccccc1N=Nc1ccc(O)c2ncccc12`: the inhibition is 105% (active).

With `O=C(CCN1C(=O)c2ccc([N+](=O)[O-])cc2C1=O)Nc1ccc(O)cc1C(=O)O`, the inhibition was -3.9% (inactive).

Turning to `COc1cc(/C=C2\C(=N)N3N=C(S(C)(=O)=O)SC3=NC2=O)ccc1OCCOc1ccc(C)cc1`, the inhibition was -39.5% (inactive).

In the case of `Cc1ccc(C)c(S(=O)(=O)Nc2cc(SCC(=O)O)c(O)c3ccccc23)c1`, the inhibition was 105% (active).

As for `O=C(NCc1ccco1)c1nc2c(nnn2Cc2ccccc2Cl)c(=O)[nH]1`, the inhibition is 78.4% (active).

As to `Cc1cc(C(=O)COc2cccnc2[N+](=O)[O-])c(C)n1Cc1cccs1`, the inhibition was 38.6% (inactive).

In the case of `c1csc(Cc2nn3c(-c4ccncc4)nnc3s2)c1`, the inhibition was 42.2% (inactive).

In the case of `O=S1(=O)C=C(Sc2nc3ccccc3s2)c2ccccc21`, the inhibition is 82.7% (active).

Regarding `COc1cccc2cc(C(=O)C3=C(O)C(=O)N(c4cc(C)on4)C3c3cccs3)oc12` (configuration not stated), the inhibition was -0.9% (inactive).

In the case of `c1ccc(N2CCN(c3ncnc4sc5c(c34)CCC5)CC2)cc1`, the inhibition was 57.1% (active).

For `O=C(Nc1ccc(F)cc1)c1nc(S(=O)(=O)Cc2ccccc2)ncc1Cl`, the inhibition was 60.6% (active).

In the case of `Fc1ccc(C2CCCN2Cc2nc(Cc3ccccc3F)no2)cc1` (configuration not stated), the inhibition was -0.4% (inactive).

For the compound `COc1ccc(CCN2CC(C(=O)N(C)CC(=O)Nc3cccc(F)c3)CC2=O)cc1OC` (configuration not stated), the inhibition was 21.5% (inactive).

On to `CCOC(=O)c1sc(NC(=O)c2cc(-c3ccccc3C)nc3ccccc23)c(C#N)c1C`, for which the inhibition is 92.5% (active).

Regarding `O=C(Nc1ccncc1)c1c(F)cccc1F`, the inhibition is 59.3% (active).

As to `Cc1ccc(-c2onc3ccc(C(=O)/C=C/N(C)C)cc23)cc1`, the inhibition is 14.5% (inactive).

As to `COc1ccc(NC(=O)c2cc(N3C(=O)C4C5CCC(C5)C4C3=O)ccc2Cl)c(OC)c1` (configuration not stated), the inhibition is 30.6% (inactive).

As for `O=c1cc(CSc2nnc(-c3cccs3)n2Cc2ccccc2)nc2sc3ccccc3n12`, the inhibition is 88.7% (active).

`O=C(O)CCn1cc(/C=C/C(=O)c2ccc(Cl)cc2)c(-c2cccc(Br)c2)n1`: the inhibition was -4.4% (inactive).

As for `C(=N\Nc1nc2ccccc2s1)/c1ccccn1`, the inhibition is 105% (active).

Consider `COc1cccc(CNc2ncnc3cc(Cl)ccc23)c1`, for which the inhibition was 49.2% (inactive).

As to `Cc1ccc2cccc(N=Cc3c(C)[nH]n(-c4ccccc4)c3=O)c2n1`, the inhibition is 38.3% (inactive).

Turning to `COc1ccc(Cl)cc1/C=C/c1ccc2cccc(O)c2n1`, the inhibition was 47.4% (inactive).

With `C=CCn1c(Oc2ccc(C(=O)OC)cc2)nc2c1c(=O)n(C)c(=O)n2C`, the inhibition was 47.2% (inactive).

Take `COc1cc(CNc2ccc3[nH]c(=O)[nH]c3c2)cc(Br)c1OCc1ccc(F)cc1`: the inhibition is 47.6% (inactive).

For `COc1ccc(CNC(=O)c2c(C)oc3c2C(=O)c2ccccc2C3=O)cc1`, the inhibition is 100% (active).

Take `COC(=O)Cc1[nH]n(-c2nc3ccccc3s2)c(=O)c1C(C)=Nc1ccc(OC)cc1`: the inhibition is 30.8% (inactive).

In the case of `CC(=O)N1c2ccc(S(=O)(=O)N3CCC(C(=O)Nc4cccc(C)n4)CC3)cc2CC1C` (configuration not stated), the inhibition is 40.5% (inactive).

As to `N#C/C(=C(/O)Cc1cccc2ccccc12)c1nc2ccccc2s1`, the inhibition is 74.8% (active).

In the case of `CCOc1ccc(Nc2ncnc3ccc([N+](=O)[O-])cc23)cc1`, the inhibition was 63.8% (active).

As for `CCN(CC)c1ccc(C(=O)N2CCN(Cc3ccccc3)CC2)cc1`, the inhibition was 46.5% (inactive).

Consider `O=C(c1ccccc1)c1nn(-c2ccc(Cl)cc2)c(=O)cc1C(F)(F)F`, for which the inhibition is 54.8% (active).

On to `CC(C)Cn1c(N2CCN(C(=O)/C=C/c3ccccc3)CC2)nc2ccccc21`, for which the inhibition was 0.5% (inactive).

Regarding `Cc1cc(C(=O)COc2cccnc2[N+](=O)[O-])c(C)n1Cc1ccco1`, the inhibition is -11% (inactive).

As for `CC(C)c1ccc(S(=O)(=O)/N=C2\C=C(NS(=O)(=O)c3ccccc3)C(=O)c3ccccc32)cc1`, the inhibition was 103% (active).

As for `CC(C)(C)C(=O)Cn1ncc(Cl)c(Cl)c1=O`, the inhibition is 10.7% (inactive).

On to `CCCN(CC(=O)Nc1ccccc1C)C(=O)CCl`, for which the inhibition was 93.3% (active).

`Cc1ccn2cc(-c3cc4ccccc4oc3=O)nc2c1`: the inhibition is -79.5% (inactive).

Consider `O=C(Nc1sc2c(c1C(=O)NCCCO)CCCC2)c1ccccc1`, for which the inhibition was 35.2% (inactive).

Turning to `O=c1oc2ccccc2c(Nc2cc3ccccc3cc2O)c1[N+](=O)[O-]`, the inhibition is -0.3% (inactive).

`O=C(O)CCn1cc(/C=C\C(=O)c2ccc(Cl)cc2)c(-c2cccc(Br)c2)n1`: the inhibition is 77.2% (active).

Consider `Cn1c(=O)[nH]c(=O)c2c1nc(N1CCC(Cc3ccccc3)CC1)n2Cc1ccccc1`, for which the inhibition is 41.2% (inactive).

As for `CCCCCCCn1c2c(c(=N)c3c1CCC3)CCCC2`, the inhibition is 76.9% (active).

As to `Cc1cc(/C=C2\SC(=S)N(C)C2=O)c(C)n1-c1cccc(O)c1`, the inhibition is -111% (inactive).

As for `CCOc1cc(C=C(C(=O)OC)C(=O)OC)ccc1OCc1ccc([N+](=O)[O-])cc1`, the inhibition is 7.6% (inactive).

Consider `COc1cccc(C(=O)Nc2ccc(Oc3cccc(C(F)(F)F)c3)nc2)c1`, for which the inhibition was 53.3% (active).

In the case of `COc1ccc(-n2c(Cc3cccn3C)nnc2SCC(=O)Nc2ccc(F)cc2)cc1`, the inhibition was -4% (inactive).

On to `COc1ccc(S(=O)(=O)Nc2cc(SCC(=O)O)c(O)c3ccccc23)cc1`, for which the inhibition is 98.3% (active).

As to `COc1cc(Br)cc(/C=C/c2ccc3cccc(O)c3n2)c1O`, the inhibition was 0.4% (inactive).

On to `O=C(c1ccc(Cn2c(=S)[nH]c3ccccc3c2=O)cc1)N1CCN(c2ccccn2)CC1`, for which the inhibition was 17.4% (inactive).

In the case of `Cc1ccc(OCC(=O)c2cc(C)n(Cc3cccs3)c2C)c([N+](=O)[O-])n1`, the inhibition was 68.2% (active).

For `COc1ccc(-c2cn[nH]c2-c2ccc(OCc3ccccc3F)cc2O)cc1OC`, the inhibition was -1.5% (inactive).

Turning to `COc1ccc(C(=O)c2c(C(F)(F)F)oc3c2C(=O)c2ccccc2C3=O)cc1OC`, the inhibition is 102% (active).

As to `CN(C)c1cc[n+](CC(=O)c2ccc(-c3ccccc3)cc2)cc1`, the inhibition is 47.3% (inactive).

Regarding `O=C(NCc1cccnc1)/C(=C/c1ccc(-c2ccc(Cl)cc2)o1)S(=O)(=O)c1ccccc1`, the inhibition is 85.2% (active).

For `COc1ccc(CNC(=O)c2ccc3ccccc3n2)cc1OC`, the inhibition is 38% (inactive).

For `CC1Cc2cc(S(=O)(=O)N3CCN(c4ccc(Cl)cc4)CC3)ccc2N1C(=O)C1CC1` (configuration not stated), the inhibition was 8.4% (inactive).

For `O=C(Nc1cccc(S(=O)(=O)N2CCCCC2)c1)Nc1ccc(Cl)cc1Cl`, the inhibition was -29.7% (inactive).

Turning to `COc1ccccc1Nc1nc(-c2sc(NC(=O)c3ccco3)nc2C)cs1`, the inhibition is 82.3% (active).

In the case of `Cc1cc(Cl)c(S(=O)(=O)N2CCCCCC2)cc1OCC(=O)NC1CCCCC1`, the inhibition is 55.3% (active).

Consider `COc1cc(/C=C/c2ccc3cccc(O)c3n2)ccc1O`, for which the inhibition was 105% (active).

Regarding `NC(=S)n1[nH]c(-c2ccc([N+](=O)[O-])cc2)c(N=Nc2ccc(Cl)cc2)c1=O`, the inhibition was 88.7% (active).

Regarding `CCN(c1ccc(OC)cc1)c1ncnc2nc[nH]c12`, the inhibition was 86.3% (active).

Consider `CCN1C(=O)C(CC(=O)Nc2cccc(C(C)=O)c2)S/C1=N\c1ccccn1` (configuration not stated), for which the inhibition is -2.9% (inactive).

Turning to `CNc1nc(-c2ccc3c(c2)CCN3S(=O)(=O)c2ccccc2)c(C)s1`, the inhibition was 79.2% (active).

With `COc1ccc(C2C(O)C(c3c[nH]c4ccccc34)=NN2C(=O)CCl)cc1` (configuration not stated), the inhibition was 96.7% (active).

`CC(C)C(=O)N1CCN(c2nc(-c3ccc(Cl)cc3)cs2)CC1`: the inhibition is -37.6% (inactive).

`Cc1ccc(C(C)C)c(OCc2ccc(-c3nnco3)cc2)c1`: the inhibition was 12.4% (inactive).

As to `O=C(CCl)N1c2ccccc2SCC1c1ccccc1` (configuration not stated), the inhibition was 32.2% (inactive).

The term inhibition denotes the drop in the measured response relative to a control, in per cent.
